TrxR1 inh – qHTS Assay for Inhibitors of Mammalian Selenoprotein Thioredoxin Reductase 1 (TrxR1): qHTS; Thioredoxin reductase 1, cytoplasmic (Rattus norvegicus), O89049; recombinant rTrxR1, NADPH fluorescence consumption, selenite substrate; Potency, µM (series often up to 114 µM), usual class: inhibitors; 390,000 tested, 1% active; AID 588453, 2011; also: nearly all actives have a fitted effect of over 65% in size
Target sequence (O89049 whole entry, looked up): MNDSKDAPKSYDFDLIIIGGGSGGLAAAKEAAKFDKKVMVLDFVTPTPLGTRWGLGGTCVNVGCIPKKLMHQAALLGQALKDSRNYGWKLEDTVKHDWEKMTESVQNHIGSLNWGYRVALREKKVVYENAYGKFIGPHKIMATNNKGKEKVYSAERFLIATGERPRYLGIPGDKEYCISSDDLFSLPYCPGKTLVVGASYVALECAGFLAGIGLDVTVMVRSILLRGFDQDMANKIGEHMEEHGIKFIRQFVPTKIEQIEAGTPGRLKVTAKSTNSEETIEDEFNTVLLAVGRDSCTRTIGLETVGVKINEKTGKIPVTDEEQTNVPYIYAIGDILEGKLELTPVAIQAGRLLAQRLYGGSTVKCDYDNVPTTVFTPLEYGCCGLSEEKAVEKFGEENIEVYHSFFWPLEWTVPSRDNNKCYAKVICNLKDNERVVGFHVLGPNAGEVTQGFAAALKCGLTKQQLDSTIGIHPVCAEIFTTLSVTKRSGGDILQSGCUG
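Rat TrxR1 (90 nM in the dispensed reagent) was pre-reduced with 400 uM NADPH for 5 min at room temperature, then incubated with compound for 15 min. After 400 uM selenite was added, NADPH fluorescence (Ex 340/Em 450 nm) was followed for 8 min.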
TrxR1 substrate – qHTS Assay for Substrates of Mammalian Selenoprotein Thioredoxin Reductase 1 (TrxR1): qHTS; Thioredoxin reductase 1, cytoplasmic (Rattus norvegicus), O89049; Potency, µM (highest dose often 114 µM); purified TrxR1 substrate turnover, NADPH consumption readout; 390,000 tested, 0.01% active; also: nearly all actives have a fitted effect of over 50% in size
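Rat TrxR1, dispensed at 90 nM, was prereduced with 400 uM NADPH (final) for 5 min at ~22 deg C, then incubated with compound 15 min before 400 uM selenite. A first-read NADPH fluorescence drop versus no-compound background flagged substrates.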
GLP1R inv ag – qHTS of GLP-1 Receptor Inverse Agonists (Inhibition Mode) | HEK293 GLP-1R CRE-luciferase, luminescence, 24 h; GLP-1R form is constitutively active | 410,000 tested, 1.6% active | Potency, µM (series often up to 38.3 µM), most hits filed as inhibitors | Glucagon-like peptide 1 receptor (Homo sapiens), P43220 | AID 624417, 2012; also: nearly all actives have a fitted effect of over 55% in size
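Seeding at 200 cells/uL, 12 h culture, 24 hr compound treatment, then luciferase reagent and a luminescence read; cells are HEK293 stably expressing a constitutively active GLP-1R plus cAMP-responsive luciferase.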
HEK293 tox – qHTS of GLP-1 Receptor Inverse Agonists: Cytotox Screen | HEK293 cAMP-luciferase reporter cells, luminescence, 24 h | Potency, µM (top dose mostly 38.3 µM), usual class: inhibitors | 410,000 tested, 0.13% active | AID 624418, 2012;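 also: loss of luciferase light is scored as toxicity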
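To flag toxic compounds, the library was rerun on cells for 24 hr at 37 deg C and 5% CO2. Viability-linked luminescence was captured 12 min after adding luciferase detection reagent.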
GLP1R ag – qHTS of GLP-1 Receptor Agonists | Glucagon-like peptide 1 receptor (Homo sapiens), P43220 | HEK293 GLP-1R CRE-luciferase, luminescence, 4-6 h; cells express a hypersensitive GLP-1R form | Potency, µM (doses to about 45.6 µM), most hits filed as activators | 380,000 tested, 0.007% active | AID 624172, 2012
mIDH1 inhibitor – qHTS for Inhibitors of mutant isocitrate dehydrogenase 1 (IDH1): qHTS; 390,000 tested, 0.093% active; Potency, µM (top dose mostly 76.6 µM), actives largely listed as inhibitors; Isocitrate dehydrogenase [NADP] cytoplasmic (Homo sapiens), O75874; IDH1-R132H enzyme, NADPH consumption, diaphorase/resazurin fluorescence; also: nearly all actives have a fitted effect of over 65% in size
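IDH1-R132H (0.5 ug/mL dispensed) in pH 7.5 Tris buffer was preincubated 30 min with compound, then given a substrate mix of 0.016 mM NADPH and 2 mM alpha-KG for 80 min at room temperature; remaining NADPH was read by diaphorase/resazurin fluorescence.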
A number is an active result; . = inactive; ? = inconclusive; / = no result shown; [ ] = remark or other dose. The list is not random: actives were taken first. Their share in the collection is about 2.7%. Calls follow the shape of the dose curve; as a rule, active = well fitted curve in the direction sought with a large enough effect; inconclusive = small, poorly fitted or top-dose-only effect, or another doubt; inactive = no such curve, though single readings can be large; an effect the other way counts as inactive or inconclusive.

SMILES	TrxR1 inh	TrxR1 substrate	GLP1R inv ag	HEK293 tox	GLP1R ag	mIDH1 inhibitor
CC1=CC(C)(C)Nc2ccc(OC(=O)CN3C(=O)c4cccc5cccc(c45)C3=O)cc21	8.9µM	.	.	.	.	.
CC(C)NCC(O)(c1ccc(Cl)cc1)c1ccc(Cl)cc1	.	.	13µM	.	.	.
COc1ccc2cc(C(=O)C3CCCN(Cc4cccc(C)n4)C3)ccc2c1 (stereo unspecified)	.	.	4.5µM	3.2µM	.	.
CCC(C)Oc1nc(C)cc(C)c1S(=O)(=O)c1ccccc1C (stereo unspecified)	.	.	8.9µM	.	.	.
Cc1ccc(C(=O)c2cc(C)sc2N)cc1	.	.	.	.	.	.
CCOC(=O)CSC1=NC(=O)/C(=C\c2ccc(OC(C)=O)cc2)S1	8.9µM	.	.	.	.	.
CCCN1CCN(C(=S)Nc2ccc3nc(N4CCN(CC)CC4)cc(C)c3c2)CC1	.	.	4µM	3.2µM	.	.
CCc1ccc(CN(Cc2ccco2)C(=O)COc2ccc(Cl)cc2C)cc1	.	.	?	.	/	.
Cc1ccc(OCCCn2c(C3CC(=O)N(c4cccc(Cl)c4)C3)nc3ccccc32)c(C)c1 (stereo unspecified)	.	.	?	.	/	.
Cc1c(C)n(Cc2ccccc2)c2ccc(C(=O)NCCCN3CCOCC3)cc12	.	.	1µM	.	.	.
CC(=O)Nc1ccc(N(C(=O)c2cnccn2)C(C(=O)NC2CCCCC2)c2ccc(O)cc2)cc1 (stereo unspecified)	7.1µM	.	.	.	.	.
CN(C)c1ccc(NS(=O)(=O)c2cc(Cl)ccc2Cl)cc1	.	.	?	?	.	.
COc1ccc(C)cc1NC(=O)c1ccccc1NS(=O)(=O)c1ccc(Cl)s1	.	.	4µM	.	.	.
Cc1ccc(C(=O)c2c(C)oc3c2C(=O)C(=O)c2ccccc2-3)cc1	.	?	?	5µM	.	.
COc1ccc(C(C(=O)NC2CCCCC2)N(C(=O)CCl)c2cccc(Cl)c2)cc1 (stereo unspecified)	?	.	2.82µM	.	.	.
O=C(Cc1ccc(OCCc2ccccc2)cc1)NO	.	.[0.0914 µM]	/	/	/	/
Cc1cccc(-c2noc(-c3cccnc3NCc3ccccc3Cl)n2)c1	.	.	.	.	/	.
CN(C)S(=O)(=O)c1cccc(NC(=O)C2Cc3ccccc3CN2C(=O)c2ccco2)c1 (stereo unspecified)	56µM	.	.	.	.	.
CCOC(=O)c1c(C)oc2c1c(C=NCc1ccccn1)c(O)c1ccccc12	.	.	22µM	?	.	.
O=S(=O)(NCc1ccccc1Cl)c1ccc(-c2cnc(C3CC3)o2)cc1	.	.	?	.	/	.
COc1cc2c(cc1OC)C1=C(C#N)CCC(=NC(=O)c3ccc(Cl)cc3)N1CC2	.	.	.	.	?	.
COc1ccc(C(c2c(O)cc(C)n(Cc3ccco3)c2=O)N2CCN(c3ccccc3)CC2)cc1 (stereo unspecified)	15.8µM	.	?	.	/	.
CCC1CCCCN1C(=O)CSc1nc2ncccc2[nH]1 (stereo unspecified)	50µM	.	.	.	.	.
CCCc1cnc2c(c1SCC(=O)Nc1ccc([N+](=O)[O-])cc1)c(=O)n(C)c(=O)n2C	.	.	.	.	/	.
COc1ccccc1Nc1nc(N)nc(CN2CCCCCC2)n1	14.1µM	.	.	.	.	.
N/C(=N\OCc1ccc([N+](=O)[O-])cc1)c1ccccn1	.	.	1.3µM	.	.	.
Cc1cccc(C(=O)NNC2=C(C(=O)C(F)(F)F)CCC2)c1O	.	.	2.8µM	?	.	.
Cc1cc(-c2nnc3n2N=C(c2ccccc2)CS3)n[nH]1	.	.	.	.	.	.

Source: PubChem (National Center for Advancing Translational Sciences (NCATS))
